Measured values as given in PubChem BioAssay AID777 (Sanford-Burnham Center for Chemical Genomics, 2007).
Screen size: about 96,000 compounds; about 19,000 (20%) were called active. These entries were drawn from the full list. Unmarked numbers belong to inactive results.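 The calls were made as follows: active = blocking of liver enzyme CYP2C9 beyond about 50% at 5 µM (limit read from the data); inactive = the rest.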

biological target: Cytochrome P450 2C9 (Homo sapiens) (UniProt P11712); assay: blockers of cytochrome P450 2C9 activity – biochemical, luminescence, ADME assay, primary screen (AID 777); conditions: CYP2C9 Supersomes, luciferin-H conversion, at 5 µM, hits give high values
Sequence (P11712 whole entry, looked up): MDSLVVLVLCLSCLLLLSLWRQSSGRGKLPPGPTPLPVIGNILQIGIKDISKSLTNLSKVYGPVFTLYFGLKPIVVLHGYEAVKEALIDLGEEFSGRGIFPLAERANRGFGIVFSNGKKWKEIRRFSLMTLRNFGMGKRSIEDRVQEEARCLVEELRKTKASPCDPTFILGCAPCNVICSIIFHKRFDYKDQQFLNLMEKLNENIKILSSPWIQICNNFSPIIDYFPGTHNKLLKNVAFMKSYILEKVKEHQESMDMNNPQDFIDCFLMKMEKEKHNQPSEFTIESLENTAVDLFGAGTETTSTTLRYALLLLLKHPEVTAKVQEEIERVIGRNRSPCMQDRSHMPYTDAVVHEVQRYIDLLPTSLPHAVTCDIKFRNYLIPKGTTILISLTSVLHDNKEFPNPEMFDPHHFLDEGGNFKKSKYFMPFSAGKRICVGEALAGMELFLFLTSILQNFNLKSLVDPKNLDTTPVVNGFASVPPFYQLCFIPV

SMILES | inhibition
COc1ccc(NC(=O)C(NC(C)=O)C(=O)NCc2ccccc2Cl)cc1 (stereo not given) | 37.2%
CS(=O)(=O)N(C(=O)NC(=O)NC1CCS(=O)(=O)C1)C1CCCCC1 (stereo not given) | 9.2%
O=C(Nc1ccc(F)c(Cl)c1)C1CCN(S(=O)(=O)c2cccnc2)CC1 | 9.3%
Cc1cc([N+](=O)[O-])c(-c2ccc(/C=N/n3cnnc3)o2)cc1Cl | 77% (active)
COc1ccc(COC(=O)c2n[nH]c3ccccc23)cc1F | 54.1% (active)
C/C(Cl)=C\Cn1c(Nc2cccc(C)c2)nc2c1c(=O)n(C)c(=O)n2C | -7.8%
CCOC(=O)c1cc(C)sc1NC(=O)C1CCC1 | 42.3%
CN1CCN(S(=O)(=O)c2ccc(NC(=O)c3ccco3)cc2)CC1 | -13.5%
COc1ccc(NC(=O)CN2CCN(S(=O)(=O)c3ccc(F)cc3)CC2)cc1Cl | 17.3%
Cn1c(NC(=O)c2ccco2)c(-c2ccccc2Cl)c(=O)c2ccccc21 | -3.7%
CC(=O)N1CSCC1C(=O)O (stereo not given) | 6.7%
COc1ccc(S(=O)(=O)Nc2ccc3oc(C)c(C(C)=O)c3c2)cc1 | 67.2% (active)
O=C(CN1CCCCCC1)Nc1ccc(Br)cc1Br | 16.5%
CCOc1ccccc1NC(=O)C1CCC(CNc2c(N3CCOCC3)c(=O)c2=O)CC1 (stereo not given) | -30.1%
CC1CN(C(=O)CN2C(=O)NC(C)(c3ccccc3)C2=O)CC(C)O1 (stereo not given) | -27.2%
CCOc1cccc(C(=O)Nc2cnn(Cc3ccccc3)c2)c1 | 10.6%
O=C(OCCO)c1cc(Cl)c(C(=O)OCCO)cc1Cl | 48.4%
CC(=O)c1sc(NC(=O)c2ccc(C)cc2)nc1C | 6.9%
COC(=O)c1ccc2c(c1)S(=O)(=O)NC(=NCCCN1CCOCC1)S2 | 11.4%
COc1ccc(-c2nnc(SC(=O)N3c4ccccc4Sc4ccccc43)o2)cc1 | 83.1% (active)
CCCCCN(C(=O)NC(=O)Nc1ccccc1OC)S(C)(=O)=O | 68.3% (active)
O=C(CSCc1ccc([N+](=O)[O-])cc1)Nc1cccc(C(=O)Nc2ccccc2C(=O)O)c1 | 93.9% (active)
O=C(NCc1ccc2c(c1)OCO2)C1CCCN(S(=O)(=O)c2cccs2)C1 (stereo not given) | 92.5% (active)
N/C(=N\OC(=O)CCc1ccccc1)c1ccc(Cl)cc1 | 8.3%
Cc1ccc(-c2noc(CCC(N)=O)n2)cc1 | 6.1%

SMILES | inhibition
O=C(Cc1ccc(F)cc1)NC1CCCC1 | -37.8%
CCOC(=O)CSc1nnc(CNc2nc(-c3ccccc3)cs2)n1C | -2.1%
COc1ccc2ccccc2c1CNCc1ccccn1 | -4.5%
COC(=O)COc1ccc2oc(=O)cc(C)c2c1 | -9.3%
Cc1ccc(-c2csc3nnc(SCC(=O)NCc4ccco4)n23)cc1 | 40.9%
COc1ccc(CCNC(=O)C2CCN(c3nn4c(=O)cc(C)nc4s3)CC2)cc1OC | -11.8%
O=C(NCCN1CCOCC1)c1c(F)c(F)c(F)c(F)c1F | -21.8%
CSCc1cc(N(C)C)nc(SCc2ccc(Cl)cc2Cl)n1 | 56.7% (active)
Cc1c(Cl)c([N+](=O)[O-])nn1Cc1ccc(C(=O)N/N=C\c2cc(Cl)ccc2O)o1 | 41.2%
O=C(NCCCCO)C(F)(F)C(F)(F)C(F)(F)C(=O)NCCCCO | -24.7%
CNC(=O)Nc1cc(C(C)(C)C)no1 | 7.8%
COc1cccc(/C=N\Nc2nncc(-c3ccccc3)n2)c1 | 5.6%
COc1ccc(CCN2CNc3c(c(=O)n(C)c(=O)n3C)C2)cc1OC | -29.7%
COc1ccc(C(C(O)C(=O)c2c[nH]c3ccccc23)N2CCN(c3ccccc3)CC2)cc1 (stereo not given) | 26.9%
CN1CCN(Cc2c(O)ccc3c2oc(=O)c2ccccc23)CC1 | -22.3%
COc1ccccc1NC(=O)C1=C(C)Nc2nnnn2C1c1cccc(Br)c1 (stereo not given) | 41%
COc1cccc(N2CCN(C(=O)Nc3ccc4c(c3)NC(=O)CO4)CC2)c1 | 13%
CS(=O)(=O)N1CCN(c2cccc(Cl)n2)CC1 | 19.9%
O=S(=O)(Nc1ccccn1)c1ccc(Oc2ccccc2)cc1 | 81.4% (active)
COC(=O)CSC1=C(C#N)C(c2ccccc2OC)C(C(=O)OC)C(=O)N1 (stereo not given) | 24%
CN(C(=O)CSc1nnc(N)s1)c1c(N)n(Cc2ccccc2)c(=O)[nH]c1=O | -12.4%
CCC(C(=O)Nc1ncccn1)(C(F)(F)F)C(F)(F)F | -8.6%
COc1ccccc1-c1cc(C(=O)NCCCn2ccnc2)no1 | -25.8%
CCS(=O)(=O)Nc1cc(C(=O)OC)ccc1C(=O)OC | 37.5%
CC(C)Cn1cnc2c1c(=O)n(CC(O)c1ccccc1)c(=O)n2CC(C)C (stereo not given) | -5.7%
